# A selection: hits, their analogues and other compounds. The true share with any hit is near 11%.
# G9a inh: qHTS Assay for Inhibitors of Histone Lysine Methyltransferase G9a | Histone-lysine N-methyltransferase EHMT2 (Homo sapiens), Q96KQ7 | G9a H3K9 monomethylation, AlphaScreen, 2 h | Potency, µM (titrated, usually from 102 µM), without a hit: top-dose activity, negative = inhibition, usual class: inhibitors | actives 8.8% (n = 350,000) | AID 504332, 2011; also: % is scaled to controls: 0 for no effect and ±100 for the full control effect; nearly all actives have a fitted effect of over 75% in size
#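 Enzyme 20 nM + cpd, 15 min RT; add b-H3K9 pep 500 nM / SAM 20 uM; 2 h RT; anti-H3K9me1 Ab 0.5 ug/mL + SA donor / anti-rabbit acceptor beads 20 ug/mL each, 10 min; AlphaScreen read.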
# L3MBTL1 block: qHTS Assay for the Inhibitors of L3MBTL1; AlphaScreen L3MBTL1–H3K9me1 peptide binding; Potency, µM (top dose mostly 57.1 µM), without a hit: at the top dose activity, negative = inhibition, most hits filed as inhibitors; actives 0.66% (n = 230,000); AID 485360, 2010; also: % is scaled to controls: 0 for no effect and ±100 for the full control effect; nearly all actives have a fitted effect of over 60% in size
#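 Read-out is AlphaScreen signal from streptavidin donor and nickel chelate acceptor beads (10 ug/mL final each) bridging L3MBTL1 (50 nM) and biotinylated K9-monomethylated H3(1-15) peptide (75 nM), after 30 min compound exposure at room temperature.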
# JMJD2A Tudor inh: qHTS Assay for Inhibitors of JMJD2A-Tudor Domain; AlphaScreen JMJD2A-Tudor / H3K4me3 peptide binding; AID 504339, 2011; Potency, µM (series often up to 114 µM), for the others: at the top dose activity change, negative = inhibition, actives largely listed as inhibitors; actives 4.4% (n = 390,000); Lysine-specific demethylase 4A (Homo sapiens), O75164; also: % is scaled to controls: 0 for no effect and ±100 for the full control effect; nearly all actives have a fitted effect of over 50% in size
# BAZ2B inh: qHTS Assay for Inhibitors of BAZ2B; Potency, µM (top dose mostly 114 µM), for inactives: at the top dose activity change, negative = inhibition, most hits filed as inhibitors; AlphaScreen BAZ2B-H3K14Ac peptide displacement; actives 4.4% (n = 360,000); Bromodomain adjacent to zinc finger domain protein 2B (Homo sapiens), Q9UIF8; also: % is scaled to controls: 0 for no effect and ±100 for the full control effect; nearly all actives have a fitted effect of over 60% in size
#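 Complex of BAZ2B and biotin-H3K14Ac (50 nM apiece) forms over 30 min at RT, then faces library compounds up to 110 uM for another 30 min; AlphaScreen beads added, 20 min dark incubation, luminescence read.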
# HP1b chromo inh: HTS for Inhibitors of HP1-beta Chromodomain Interactions with Methylated Histone Tails; Chromobox protein homolog 1 (Homo sapiens), P83916; AlphaScreen HP1-beta / biotin-H3K9me3 peptide binding; Potency, µM (top dose mostly 114 µM), inactives show at the top dose activity change, negative = inhibition, usual class: inhibitors; actives 0.56% (n = 390,000); also: nearly all actives have a fitted effect of over 70% in size
#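 Compound inhibition of the preformed complex between 50 nM HP1-beta and 50 nM biotinylated H3K9me3 peptide was read by AlphaScreen. Buffer was PBS pH 7.4 with 0.01% Tween-20. Incubations ran 30 min at room temperature, with 10 ug/mL donor/acceptor beads.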
# An asterisk follows results filed as active; ? = inconclusive; . = not tested or not shown; [ ] = remark or other dose. Calls follow the shape of the dose curve; as a rule, active = well fitted inhibition curve with a large enough effect; inconclusive = small, poorly fitted or top-dose-only effect; inactive = no such curve, though single readings can be large or run the other way. Potency is read from the fitted curve at half-maximal effect.
SMILES,G9a inh,L3MBTL1 block,JMJD2A Tudor inh,BAZ2B inh,HP1b chromo inh
Cn1c(=O)oc2cc(S(=O)(=O)NC(CC(=O)O)c3cccc(Br)c3)ccc21 (stereo not drawn),-11.5%[59 µM],.,-2.4%,-8.5%,32.3%
CC(=O)Nc1ccc(SCCCC(=O)c2ccccc2)cc1,44.7µM*,.,-18.7%,-20.3%,24.5%
COc1ccc(-n2c(SCC(=O)Nc3nnc(C)s3)nc3c([nH]c4ccccc43)c2=O)cc1,-1.5%[59 µM],.,-1.9%,-1.7%,30.7%[57 µM]
CN1CCN(c2ccc(S(=O)(=O)N3CCCCC3)cc2NC(=O)COc2ccc(F)cc2)CC1,28.2µM*,9.8%,?,?,-12.6%
Cc1ccc(C)c(OCCCCN2CCCCC2)c1,25.1µM*,.,31.6µM*,-19.7%,-10.4%
COC(=O)Cn1cccc1C(=O)c1ccccc1,-7.5%,-0.8%,-5.1%,-22.7%,24.7%
Cc1cc(C(=O)COC(=O)c2ccc(F)cc2)c(C)n1C,.,-5.2%,-8.3%,.,38.0%
C=CCn1c(SCC(=O)NCc2ccc3c(c2)OCO3)nnc1-c1cccnc1,6.2%,.,-6.5%,-5.3%,10.7%
O=[N+]([O-])c1ccc2c(c1)N([O-])C1(CCCCC1)[N+]2=O,.,-3.1%,?,39.8µM*,?
Cc1ccsc1-c1n[nH]c(=S)n1C1CCCCC1,1.58µM*,-2.9%,35.5µM*,-8.2%,?
COc1ccc(C2NC(=S)NC3=C2CCc2cc(OC)ccc23)cc1 (stereo not drawn),39.8µM*,-17.7%,?,?,-20.0%
CSC1=NC(C)(C)C=C(/C=C/c2ccc(Cl)cc2Cl)N1,50.1µM*,-7.3%,?,?,?
O=C(CNC(=O)c1ccc(Cl)cc1)NCCCn1ccnc1,-36.8%,-8.0%,7.1%[57.1 µM],79.4µM*,19.2%
Cc1cc2c(cc1S(=O)(=O)CCC(=O)N1CCC(C)CC1)OCC(=O)N2,15.3%[59 µM],.,-7.2%,22.7%,63.0%
C#CCOCCOCCOCCNc1nc(N2CCN(C(=O)[C@H](C(C)C)n3cc(CCO)nn3)CC2)nc(N2CCN(C(=O)[C@H]([C@@H](C)CC)n3cc(CCC(=O)O)nn3)CC2)n1,.,.,-23.2%,.,12.6%
CCN1c2ccccc2-n2cccc2C12CCN(C(=O)Nc1ccccc1Br)CC2,-28.1%[59 µM],.,?,?,-1.5%[57 µM]
CC(C)Cc1nc2sc3c(c2c(=O)n1N)CC(C(C)C)OC3 (stereo not drawn),3.6%,8.3%,-2.2%[11.4 µM],1.8%,15.8%
COc1ccc(-c2[nH]ncc2CN(C)C(C)c2ccncn2)c(F)c1 (stereo not drawn),.,-1.9%,-17.9%,3.3%,21.3%
O=C(Cn1nc(Cc2cccnc2)c2ccccc2c1=O)Nc1ccc(F)c(Cl)c1,3.7%[59 µM],.,-19.5%,-5.3%,28.8%
Cc1ccc(Cl)cc1Nc1nc2ccccc2c2nncn12,16.2%[59 µM],.,6.8%,2.2%,51.3%
Cc1ccc(-n2c(N)c(C(=O)Nc3ccccc3F)sc2=S)cc1C,22.4µM*,.,?,?,?
Cc1sc2nc(C3CC3)nc(N3CCN(C(=O)c4ccccc4F)CC3)c2c1C,44.7µM*,.,-31.0%,-38.3%,4.7%
Cc1ccc(OCCCCN2CCCCC2)c(C)c1,-10.6%,-1.2%,-8.6%,-0.5%,35.7%
CC(C)n1c(O)c(N=NC(=O)C2COc3ccccc3O2)c2ccccc21 (stereo not drawn),35.5µM*,-16.6%,?,?,-21.6%
CC(C)c1ccc(NC(=O)CCNS(=O)(=O)c2ccc3c(c2)oc(=O)n3C)cc1,4.8%[59 µM],.,-3.6%,-4.7%,58.0%
COc1ccc(N2CCN(CC(=O)Nc3nc(C)cs3)CC2)cc1,3.55µM*,-2.1%,5.62µM*,11.2µM*,39.8µM*
CCOC(=O)c1ccc(NC(=O)CCCc2nc(-c3ccccc3Cl)no2)cc1,11.7%[59 µM],.,-6.2%,9.0%,15.9%
